From PubChem
Shown are actives, neighbours in structure and some others; about 1.8% of the full set was active somewhere.
MBNL1-CUG inh = blocks human MBNL1 binding to CUG repeat RNA | actives 0.036% (n = 280,000) | TR-FRET MBNL1-His/biotin-(CUG)12 binding, 665/545 ratio | Q9NR56 | Potency, µM (top dose mostly 57.5 µM), for the others: at the top dose activity change, negative = inhibition, most hits filed as inhibitors; active = well fitted inhibition curve with a large enough effect in the signal ratio, with a control signal flat, not every such curve was filed as active; inconclusive = small, poorly fitted or top-dose-only effect, or effect the other way, or a change in a side signal; inactive = no such curve, though single readings can be large or run the other way; the % refers to the signal ratio; also: potency is read from the fitted curve at half-maximal effect; % is scaled to controls: 0 for no effect and ±100 for the full control effect
Target sequence (Q9NR56 whole entry, looked up): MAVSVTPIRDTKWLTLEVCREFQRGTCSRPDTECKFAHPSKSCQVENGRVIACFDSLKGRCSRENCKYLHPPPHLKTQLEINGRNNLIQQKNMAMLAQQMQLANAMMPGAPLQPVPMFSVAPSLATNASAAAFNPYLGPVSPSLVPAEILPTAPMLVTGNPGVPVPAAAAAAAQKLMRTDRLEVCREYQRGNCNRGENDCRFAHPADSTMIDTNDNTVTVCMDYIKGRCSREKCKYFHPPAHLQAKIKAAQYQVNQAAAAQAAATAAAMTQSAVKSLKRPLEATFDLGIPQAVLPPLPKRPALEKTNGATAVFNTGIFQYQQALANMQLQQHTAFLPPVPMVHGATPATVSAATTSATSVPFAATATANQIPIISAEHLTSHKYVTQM
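Inhibition of protein-RNA binding appears as loss of TR-FRET between terbium anti-His antibody on MBNL1-His and streptavidin-XL665 on biotin-(CUG)12. Activity is normalized to buffer-only and uninhibited-complex controls.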
Mito fusion act = mitochondrial division inhibition or fusion activation; actives 0.23% (n = 320,000); AID 485298; Potency, µM (series often up to 46.1 µM), inactives show at the top dose growth rescue (activation), actives largely listed as activators; S. cerevisiae fusion-defective mutant growth rescue, CellTiterGlo 48 h; also: potency is read from the fitted curve at half-maximal effect; % of control where 0% means no effect; nearly all actives have a fitted effect of over 45% in size
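Temperature-sensitive fusion-defective S. cerevisiae (e.g. fzo1-1, mgm1-5) were grown with compound in YPEG medium (3% ethanol, 3% glycerol) for 48 hours at 37C. Growth rescue was measured as viability by CellTiterGlo luminescence after 10 minutes at ambient.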
ClpP mod = qHTS Assay for Activators of ClpP | actives 1.9% (n = 340,000) | ATP-dependent Clp protease proteolytic subunit (Bacillus subtilis (strain 168)), P80244 | AID 651965, 2013 | purified B. subtilis ClpP, FRET peptide cleavage, 20 min | Potency, µM (doses to about 57.5 µM), without a hit: top-dose activity change, negative = active; active = well fitted falling curve with a large enough effect; inconclusive = small, poorly fitted or top-dose-only effect; inactive = no such curve, though single readings can be large or run the other way; also: potency is read from the fitted curve at half-maximal effect; the source files actives as falling curves though it sought activators and does not explain the sign; nearly all actives have a fitted effect of over 65% in size
Target sequence (P80244 whole entry, looked up): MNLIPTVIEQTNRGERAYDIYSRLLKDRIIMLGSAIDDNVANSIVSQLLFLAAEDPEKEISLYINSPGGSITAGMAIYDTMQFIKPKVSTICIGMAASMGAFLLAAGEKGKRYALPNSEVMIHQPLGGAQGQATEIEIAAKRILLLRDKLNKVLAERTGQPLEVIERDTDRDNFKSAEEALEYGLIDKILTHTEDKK
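Buffer: 100 mM Tris/HCl pH8, 100 mM KCl, 0.05% low protease BSA, 2.5% glycerol, 0.01% Tween-20. ClpP 10 microg/mL final; 20 min RT; delta FRET normalized to ADEP and DMSO controls.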
A-T KAP1 phos = candidate therapy for ataxia-telangiectasia. Potency, µM (doses to about 57.5 µM), inactives show at the top dose activation, actives largely listed as activators. F2112 A-T fibroblasts, KAP-1 phosphorylation AlphaLISA; neocarzinostatin DNA damage 30 min before lysis. actives 0.19% (n = 320,000); also: potency is read from the fitted curve at half-maximal effect; % of control where 0% means no effect; nearly all actives have a fitted effect of over 45% in size
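hTERT-immortalized A-T patient fibroblasts (F2112), 500 cells/well in OPTI-MEM, 1% FBS, got compounds for 60 min, then NCS for 30 min at 37C. Lysates were then assayed for phospho-KAP-1 by AlphaLISA (anti-pKAP1 donor, anti-KAP1 acceptor beads), 6 hr at 25C.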
TCR activator = activators of T cell receptors; 330,000 tested, under 10 active; primary human leukocytes, anti-CD3, IL-2 HTRF, 48 h; Potency, µM (top dose mostly 9.22 µM), for inactives: top-dose activation of IL-2 secretion, hits mostly activators; also: % of control where 0% means no effect
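Primary human leukocytes receive a-CD3 beads and test compound and are incubated 48 hr. Secreted IL-2 is then assayed by HTRF, measuring 665nm acceptor emission after 320nm excitation of the europium donor.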
Glioma ERSR ind = ER stress response induction in glioma; U87-MG GRP78 promoter luciferase reporter, 16 h; Potency, µM, inactives show at the top dose activation, hits mostly activators; actives 0.02% (n = 420,000); AID 602332; also: potency is read from the fitted curve at half-maximal effect; series mostly up to about 76 µM; % of control where 0% means no effect; nearly all actives have a fitted effect of over 35% in size
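ERSR induction read as luciferase luminescence (Bright-Glo, 10 min at room temperature) in stably transfected human U87-MG glioma cells exposed to compounds for 16 h, using GRP78 as sensor.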
Starred values were filed as active, the others as inactive; ? = inconclusive; . = no result shown; [ ] = remark or other dose. Unless noted, calls follow the shape of the dose curve; as a rule, active = well fitted curve in the direction sought with a large enough effect; inconclusive = small, poorly fitted or top-dose-only effect, or another doubt; inactive = no such curve, though single readings can be large; an effect the other way counts as inactive or inconclusive.

SMILES	MBNL1-CUG inh	Mito fusion act	ClpP mod	A-T KAP1 phos	TCR activator	Glioma ERSR ind
CC(=O)c1ccccc1C(=O)NCC1Cc2cccc(-c3cccnc3)c2O1 (configuration not stated)	.	.	.	.	.	-4%
NC(=O)c1ccccc1NS(=O)(=O)Cc1ccc(Cl)cc1	-4%	3%	22µM*	1%	.	-3%
C=CCn1c(NC(=O)c2ccc(Br)o2)c(S(=O)(=O)c2ccccc2)c2nc3ccccc3nc21	?	11µM*	-26%	.	-6%	0%
Cc1cc(C)c2oc(C(=O)NCc3ccccc3)cc(=O)c2c1	0%	12%	-21%	3%	-5%	-2%
COC(=O)c1cc2ccsc2n1CC(=O)N1CCCc2ccccc21	-6%	18%	-1%	?	0%	-1%
COc1ccc(CN(C(=O)c2ccco2)C2CCS(=O)(=O)C2)cc1 (configuration not stated)	-8%	1%	28µM*	9%	-2%	-6%
CCc1c(C)[nH]c2nc3ccccc3n2c1=O	9%	8%	28µM*	0%	-7%	0%
Fc1ccc(C[n+]2csc3ccccc32)cc1	0%	2%	-2%	-2%	-3%	4%
CCCCCCCCCn1ccc(=N)cc1	-5%	-28%	?	3.2µM*	-1%	-7%
O=c1cc(-c2ccccc2)[nH]c2nc3ccccc3n12	11%	5%	11µM*	3%	-3%	-4%
CC1CC2(CCCCC2)Nc2ccc3ccccc3c21 (configuration not stated)	?	2%	18µM*	5%	-3%[46.1 µM]	5%
O=C(COc1ccc2oc(-c3ccccc3)cc(=O)c2c1)NCc1ccco1	10%	0%	35µM*	3%	14%	1%
Cc1cccc(CNc2nc(-c3ccccc3CN(C)C)nc3ccccc23)c1	.	.	.	.	.	2%
C/C(CC(=O)Nc1cccc2c1CCCC2)=N\NC(=O)c1cccc2ccccc12	.	4%	1%	-2%	-2%[46.1 µM]	-4%
C(=C1/CCCC2=C1Nc1ncnn1C2c1ccccc1)/c1ccccc1 (configuration not stated)	?	-11%	.	40µM*	.	.
CC(=O)/C=C/c1ccccc1Oc1c(F)c(F)nc(F)c1F	2%	-19%	-4%	32µM*	0%	-7%
CCc1cc(C(=O)NCC2Cc3cc(-c4ccccc4C(C)=O)ccc3O2)no1 (configuration not stated)	.	.	.	.	.	-2%
CC(=O)Nc1ccn(C2COC(COC(=O)c3ccccc3)O2)c(=O)n1 (configuration not stated)	.	.	.	.	.	-1%
CNc1nc(N2CCCN(C)CC2)nc2cc(OC)c(OC)cc12	.	.	4%	.	.	.
Cc1ccc(S(=O)(=O)c2c(N)n(CCCN(C)C)c3nc4ccccc4nc23)cc1	5%	-6%	4%	-8%	-3%	-5%
COc1cc(OC)c(NC(=O)N2CCOCC2)cc1Cl	-4%	1%	28µM*	-3%	.	0%
CCCCCCCCNC(=O)/C(C#N)=C/c1ccc2c(c1)OCCO2	.	4%	9%	2%	2%[46.1 µM]	-2%
Fc1ccc(-c2nn3c(C4COc5ccccc5O4)nnc3s2)cc1 (configuration not stated)	0%	4%	5%	-7%	0%	3%
Cc1cc2cc(C#N)c(N3CCN(S(C)(=O)=O)CC3)nc2cc1C	?	-9%	20µM*	13%	-8%[46.1 µM]	2%
CC[N+](C)(C)c1ccc(/C=C/c2ccc3ccccc3n2)cc1	.	.	-1%	.	.	-10%
SMILES	MBNL1-CUG inh	Mito fusion act	ClpP mod	A-T KAP1 phos	TCR activator	Glioma ERSR ind
COC(=O)c1cc2oc3ccccc3c2n1CC(=O)N1CCCc2ccccc21	3%	-3%	8.9µM*	5%	-113%	-2%
O=C(CNC1=NCCS1)c1c[nH]c2ccccc12	.	.	-19%	.	.	-2%
c1ccc(CCc2nnc3n2CCN(Cc2ccc4ccccc4n2)CC3)cc1	.	.	.	.	.	-2%
CCSc1nc(N2CCCCC2)c2c(c1C#N)CCCC2	9%	-1%	?	.	-11%	0%
CCCCn1c(NS(=O)(=O)c2ccc(C)cc2)c(S(=O)(=O)c2ccccc2)c2nc3ccccc3nc21	-16%	-5%	25µM*	5%	2%[46.1 µM]	-5%
O=[N+]([O-])c1cc(C=Nc2ccc3ccccc3c2)ccc1Br	21%	5%	28µM*	-6%	5%[46.1 µM]	12%
Cn1c2c(c(=O)n3ncnc13)CCCC2	5%	0%	22µM*	12%	2%	-3%
O=C(Cc1cccs1)Nc1cccc(-c2nc3cc4ccccc4cc3[nH]2)c1	14%	?	28µM*	7%	-4%[46.1 µM]	-4%
COC(=O)CN(c1ccccn1)S(=O)(=O)c1ccccc1	-7%	-1%	11µM*	-2%	0%	-5%
C[C@@H](c1ccccc1)N1C(=O)[C@H]2[C@@H]3[C@H](O)[C@H](O)CC(=O)[C@H]3CC[C@H]2C1=O	.	.	.	.	.	-3%
Cc1ccc(NC(=O)C(C)c2ccc(-c3ccccc3)c(F)c2)cc1 (configuration not stated)	-2%	-1%	35µM*	-2%	4%	0%
COCCNC(=O)CSc1ccccc1C(=O)NCC1CCCCC1	-1%	3%	.	-4%	-1%	-4%
CCN(CC)CC(O)Cn1c(-c2ccccc2Cl)nc2ccccc21 (configuration not stated)	2%	-6%	1%	16µM*	3%	-5%
CC1CCN(c2oc(-c3ccccc3Cl)nc2C#N)CC1	12%	9%	28µM*	0%	5%	4%
Cc1cccc(N2CCN(CC(O)COCc3cccs3)CC2)c1C (configuration not stated)	-19%	1%	22µM*	0%	-5%[46.1 µM]	-3%
Cc1c(C(=O)N2CC3CCC2C3)sc2ncnc(NCc3ccco3)c12 (configuration not stated)	.	.	.	.	.	-3%
COc1ccc(CCN(C)C(=O)CSc2nnc(C3CC3)n2N)cc1OC	.	-6%	25µM*	-4%	-4%	-1%
Cn1cc(-c2nc3ccccc3[nH]2)c2ccccc21	-8%	2%	28µM*	1%	-4%	5%
Cc1c(C#N)c2ncn(CCCN(C)C)c(=O)c2n1-c1ccccc1	1%	2%	-1%	-5%	3%	0%
